# Measured values reported in the supplement of paper PMC8728848.
# The sample as a whole holds a higher share of the strongest signals than the screen did.
# B1: SP15308F-bth-333-19-333 (Bacteroides thetaiotaomicron) (protein)
# chain: SCNNEWESEQYVQMVSFKAPVNAQGVTPIYIRYKPEGKVTYQLPLIVSGSTMNSKDLNVHVGLDLDTLDVLNVEHFGSRKELFFKPLENKYYEFPETVQIPAGECTSLLPIDFALKDLDQVDKWVLPLAIQSNDPSHNYQANPRKFYRRAMLRISPFNDYSGQYSATAYKVYFKGNEKEAIVPEYHTSYVIDDKTIFFYAGLIDIDRLDRKYYKIKFEFTEEKIDLQTRKLKISSDNEDINLVVKGQPSYTVEEEMDATRPYLKHIYVTINNLEYEFTDYTSVPGYPLEYVVKGSLTMERKINTQIPDEDQAIEW
# How the values were obtained:
# Test in all cases: glycan array binding signal (z-score within array); higher = stronger binding
# Conditions in all cases: glycan notation: IUPAC condensed, linker removed
# [1] = target: Gal(b1-4)GlcNAc(b1-3)[Fuc(a1-3)GlcNAc(b1-6)]Gal(b1-4)Glc
# Outline: (§1)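 The Consortium for Functional Glycomics database supplied 3228 glycan arrays, of which those lacking an available protein sequence were dropped. The binding signal, a within-array Z-score, was averaged across arrays of the same protein sequence and across linkers. Negative scores can be read as non-binding.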
# [2] = target: Gal(b1-6)Gal
# Outline: as §1
# [3] = target: GalNAc(b1-4)GlcNAc(b1-2)Man(a1-3)[GalNAc(b1-4)GlcNAc(b1-2)Man(a1-6)]Man(b1-4)GlcNAc(b1-4)GlcNAc
# Outline: as §1
# [4] = target: GalNAc(b1-6)GalNAc
# Outline: as §1
# [5] = target: Glc(a1-6)Glc(a1-6)Glc(a1-6)Glc
# Outline: as §1
# [6] = target: GlcNAc(a1-4)Gal(b1-4)GlcNAc(b1-3)Gal(b1-4)[Fuc(a1-3)]GlcNAc(b1-3)Gal(b1-4)[Fuc(a1-3)]GlcNAc
# Outline: as §1
# [7] = target: GlcNAc(b1-2)[GlcNAc(b1-4)]Man(a1-3)[GlcNAc(b1-4)][GlcNAc(b1-2)[GlcNAc(b1-6)]Man(a1-6)]Man(b1-4)GlcNAc(b1-4)GlcNAc
# Outline: as §1
# [8] = target: GlcNAc(b1-2)[GlcNAc(b1-6)]Man(a1-6)[GlcNAc(b1-2)Man(a1-3)]Man(b1-4)GlcNAc(b1-4)GlcNAc
# Outline: as §1
# [9] = target: GlcNAc(b1-3)Gal(b1-4)GlcNAc
# Outline: as §1
# [10] = target: GlcNAc(b1-3)Gal(b1-4)GlcNAc(b1-2)[GlcNAc(b1-3)Gal(b1-4)GlcNAc(b1-6)]Man(a1-6)[GlcNAc(b1-3)Gal(b1-4)GlcNAc(b1-2)Man(a1-3)]Man(b1-4)GlcNAc(b1-4)GlcNAc
# Outline: as §1
# [11] = target: GlcNAc(b1-3)Gal(b1-4)GlcNAc(b1-3)Gal(b1-4)GlcNAc(b1-3)Gal(b1-4)GlcNAc(b1-3)Gal(b1-4)GlcNAc(b1-2)Man(a1-3)[GlcNAc(b1-3)Gal(b1-4)GlcNAc(b1-3)Gal(b1-4)GlcNAc(b1-3)Gal(b1-4)GlcNAc(b1-3)Gal(b1-4)GlcNAc(b1-2)Man(a1-6)]Man(b1-4)GlcNAc(b1-4)[Fuc(a1-6)]GlcNAc
# Outline: as §1
# [12] = target: GlcNAc(b1-4)[GlcNAc(b1-6)]GalNAc
# Outline: as §1
# [13] = target: Man(a1-2)Man(a1-3)[Man(a1-2)Man(a1-6)]Man(a1-6)[Man(a1-2)Man(a1-2)Man(a1-3)]Man(b1-4)GlcNAc(b1-4)GlcNAc
# Outline: as §1
# [14] = target: Man(a1-3)[Man(a1-6)]Man
# Outline: as §1
# [15] = target: Man(a1-3)[Man(a1-6)]Man(a1-6)[Man(a1-2)Man(a1-3)]Man(b1-4)GlcNAc(b1-4)GlcNAc
# Outline: as §1
# [16] = target: Neu5Ac(a2-3)Gal(b1-3)GalNAc
# Outline: as §1
# [17] = target: Neu5Ac(a2-3)Gal(b1-3)GlcNAc(b1-2)Man
# Outline: as §1
# [18] = target: Neu5Ac(a2-3)Gal(b1-4)GlcNAc6S
# Outline: as §1
# [19] = target: Neu5Ac(a2-3)Gal(b1-4)[Fuc(a1-3)]GlcNAc(b1-3)GalNAc
# Outline: as §1
# [20] = target: Neu5Ac(a2-6)Gal(b1-4)GlcNAc(b1-2)[Neu5Ac(a2-6)Gal(b1-4)GlcNAc(b1-6)]Man(a1-6)[Neu5Ac(a2-6)Gal(b1-4)GlcNAc(b1-2)Man(a1-3)][GlcNAc(b1-4)]Man(b1-4)GlcNAc(b1-4)GlcNAc
# Outline: as §1
# [21] = target: Neu5Ac(a2-6)Gal(b1-4)GlcNAc(b1-3)Gal(b1-4)GlcNAc(b1-2)Man(a1-3)[Neu5Ac(a2-6)Gal(b1-4)GlcNAc(b1-3)Gal(b1-4)GlcNAc(b1-2)Man(a1-6)]GalNAc
# Outline: as §1
# [22] = target: Neu5Ac(a2-6)Gal(b1-4)GlcNAc(b1-3)Gal(b1-4)GlcNAc(b1-3)Gal(b1-4)GlcNAc(b1-2)Man(a1-3)[Neu5Ac(a2-6)Gal(b1-4)GlcNAc(b1-3)Gal(b1-4)GlcNAc(b1-3)Gal(b1-4)GlcNAc(b1-2)Man(a1-6)]GalNAc
# Outline: as §1
# [23] = target: Neu5Ac(a2-6)Gal(b1-4)GlcNAc(b1-6)[Gal(b1-3)GlcNAc(b1-3)]Gal(b1-4)Glc
# Outline: as §1
# [24] = target: Neu5Ac(a2-6)Gal(b1-4)GlcNAc(b1-6)[Gal(b1-3)]GalNAc
# Outline: as §1
# [25] = target: Neu5Gc(a2-3)Gal(b1-3)[Fuc(a1-4)]GlcNAc
# Outline: as §1
binder,measurement,setting,value
B1,glycan array binding signal (z-score),[1],-0.005
same,glycan array binding signal (z-score),[2],-0.244
same,glycan array binding signal (z-score),[3],1.38
same,glycan array binding signal (z-score),[4],2.02
same,glycan array binding signal (z-score),[5],-0.539
same,glycan array binding signal (z-score),[6],2.63
same,glycan array binding signal (z-score),[7],-1.46
same,glycan array binding signal (z-score),[8],-0.327
same,glycan array binding signal (z-score),[9],-0.835
same,glycan array binding signal (z-score),[10],2.85
same,glycan array binding signal (z-score),[11],2.43
same,glycan array binding signal (z-score),[12],0.249
same,glycan array binding signal (z-score),[13],-0.143
same,glycan array binding signal (z-score),[14],-0.694
same,glycan array binding signal (z-score),[15],-0.363
same,glycan array binding signal (z-score),[16],1.83
same,glycan array binding signal (z-score),[17],1.15
same,glycan array binding signal (z-score),[18],1.4
same,glycan array binding signal (z-score),[19],3.76
same,glycan array binding signal (z-score),[20],0.627
same,glycan array binding signal (z-score),[21],3.27
same,glycan array binding signal (z-score),[22],2.6
same,glycan array binding signal (z-score),[23],-0.927
same,glycan array binding signal (z-score),[24],-0.014
same,glycan array binding signal (z-score),[25],0.217
